# Reference: PubChem BioAssay (NCATS)
# Inconclusive results are not listed. Values without a mark were called inactive. Activity calls are given as the source filed them. The call rests on the fitted dose curve; in most records, active means well fitted activation curve with a large enough effect; inconclusive means small, poorly fitted or top-dose-only effect; inactive means no such curve, though single readings can be large or run the other way.
# Molecular target: Cellular tumor antigen p53 (Homo sapiens) (UniProt P04637)
# Assay: Primary qHTS for small molecule compounds that upregulate eGFP-tagged delta133p53alpha (in N-terminal) cells. (AID 2060322); further: nearly all actives have a fitted effect of over 75% in size;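 on activation: series mostly up to about 56 µM; 0% = DMSO vehicle and 100% = reference activator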
# Settings: NCI-H358 eGFP-delta133p53alpha fluorescence, 24 h; activation: stronger effect = higher value
# Procedure, shortened: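 NCI-H358 cells pre-induced 24 h with 10 ng/ml doxycycline for eGFP-delta133p53alpha, plated dox-free and exposed 24 h at 37C to titrated compounds. Fixed, Hoechst-stained; gated GFP peak intensity by laser scanning cytometry, normalized to DMSO (0%) and 57.5 uM 5-azacytidine (100%).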
# Potency means the concentration at half of the fitted maximal effect.
# Cellular tumor antigen p53 (Homo sapiens), sequence (P04637 whole entry, looked up): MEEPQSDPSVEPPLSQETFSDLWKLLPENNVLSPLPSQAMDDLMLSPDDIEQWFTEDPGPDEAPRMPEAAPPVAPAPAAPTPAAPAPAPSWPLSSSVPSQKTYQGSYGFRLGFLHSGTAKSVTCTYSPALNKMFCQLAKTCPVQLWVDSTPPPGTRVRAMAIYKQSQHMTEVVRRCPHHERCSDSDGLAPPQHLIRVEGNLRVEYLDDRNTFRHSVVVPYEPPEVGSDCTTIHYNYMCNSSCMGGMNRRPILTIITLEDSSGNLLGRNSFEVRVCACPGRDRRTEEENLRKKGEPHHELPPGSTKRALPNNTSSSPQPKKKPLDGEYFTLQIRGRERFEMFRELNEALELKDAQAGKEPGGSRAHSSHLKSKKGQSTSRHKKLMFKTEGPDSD
SMILES,activation [%],Potency
CCN(CC)CCNC(=O)c1cc(Br)c(N)cc1OC,13,–
CCCCCCCCCCCCCCCCN,-20.1,–
O=C(COCCOCCOCC(=O)Nc1c(I)cc(I)c(C(=O)O)c1I)Nc1c(I)cc(I)c(C(=O)O)c1I,10,–
CN1CCCCC1CCN1c2ccccc2Sc2ccc(S(C)=O)cc21 (stereo not given),-3.95,–
CON=C(C(=O)N[C@@H]1C(=O)N2C(C(=O)O)=C(CSC(=O)c3ccco3)CS[C@H]12)c1csc(N)n1,4.83,–
CC[C@H]1CN2CCc3cc(OC)c(OC)cc3[C@H]2C[C@@H]1C[C@@H]1NCCc2cc(OC)c(OC)cc21,–,1370 nM (active)
CCC(CC)[C@H](NC(C)=O)[C@@H]1[C@H](O)[C@@H](C(=O)O)C[C@@H]1N=C(N)N,7.36,–
Nc1ncnc(Nc2ccccc2)n1,-16.7,–
CCCCN=C(N)NC(=N)N,9.6,–
CCCCCCCCOc1ccc(C(=O)c2ccccc2)c(O)c1,-2.82,–
CCCCC(C)(C)[C@H](O)C=C[C@H]1[C@H](O)CC(=O)[C@H]1CC=CCCCC(=O)O,1.38,–
C[C@H]1[C@H](NC(=O)/C(=N/OC(C)(C)C(=O)O)c2csc(N)n2)C(=O)N1S(=O)(=O)O (stereo in doubt),5.08,–
CC(C=CC=C(C)C=CC1=C(C)CCCC1(C)C)=CC=CC=C(C)C=CC=C(C)C=CC1=C(C)CCCC1(C)C,13.6,–
CCCCc1cc2ccccc2c(OCCN(C)C)n1,-0.565,–
[O-][n+]1cccc(/C(Cl)=N/OC[C@@H](O)CN2CCCCC2)c1,-6.69,–
CN1CCN(CCC(=O)N2c3ccccc3Sc3ccc(C(F)(F)F)cc32)CC1,18.6,–
COc1ccc2c(c1)c(CC(=O)OC/C=C(\C)CC/C=C(\C)CCC=C(C)C)c(C)n2C(=O)c1ccc(Cl)cc1,-1.69,–
CCN(CC)CCNC(=O)c1c(C)[nH]c(C=C2C(=O)Nc3ccc(F)cc32)c1C,–,12500 nM (active)
COc1cc(O)cc(O)c1,-1.67,–
CC(=O)[C@@]1(O)CC[C@H]2[C@@H]3C[C@H](C)C4=CC(=O)CC[C@]4(C)[C@H]3CC[C@@]21C,-5.86,–

SMILES,activation [%],Potency
CC(C)(c1ccc(O)cc1)c1ccc(O)cc1,-17.5,–
C[C@@H](O)[C@H]1C(=O)N2C(C(=O)O)=C(S[C@@H]3CN[C@H](C(=O)N(C)C)C3)[C@H](C)[C@H]12,7.34,–
CCCCNC(=O)NS(=O)(=O)c1ccc(N)cc1,-14.2,–
C=CCN1C[C@H](C(=O)N(CCCN(C)C)C(=O)NCC)C[C@@H]2c3cccc4[nH]cc(c34)C[C@H]21,-8.37,–
CCC(=O)Nc1ccc(O)cc1,-18.6,–
Nc1c(C(=O)Nc2ccc(F)cc2)sc2nc(-c3cccs3)cc(C(F)(F)F)c12,–,1530 nM (active)
O=c1[nH]c(=O)n([C@H]2O[C@H](CO)[C@@H](O)[C@@H]2O)cc1/C=C\Br,3.35,–
C/C(=C(\CCO)SS/C(CCO)=C(\C)N(C=O)Cc1cnc(C)nc1N)N(C=O)Cc1cnc(C)nc1N,-9.6,–
CCCCCCCCCCCCCCCCCCN(C)C,-22.6,–
O=C1c2ccccc2C(=O)C1c1ccc(Br)cc1,-22,–
CC(NN)c1ccccc1 (stereo not given),6.69,–
CC1(C)S[C@@H]2[C@H](NC(=O)C(c3ccccc3)S(=O)(=O)O)C(=O)N2[C@H]1C(=O)O (stereo not given in full),-13,–
O=c1[nH]c2cc(C(F)(F)F)c(N3CCOCC3)cc2n(CP(=O)(O)O)c1=O,6.21,–
CCOC(=O)C(=O)c1csc(NC=O)n1,-16.4,–
O=C(CCCl)NCc1ccccc1,-0.565,–
NC(=O)c1ncn([C@@H]2O[C@H](CO)[C@@H](O)[C@@H]2O)c1O,-3.98,–
O=C(Nc1ccccc1)Nc1ccc(-c2ccc(C(=O)[C@H]3CCC[C@H]3C(=O)O)cc2)cc1,-3.35,–
Cc1cc(=O)oc2cc(O[C@@H]3SC[C@@H](O)[C@H](O)[C@H]3O)ccc12,23.2,–
N#CSCC(=O)O,1.69,–
Cc1ccccc1OCC(O)CO (stereo not given),13,–
